The supplement of paper PMC4466140

B1: unnamed (peptide)
chain: LLRRTIPKRPFYHVL

Target: AgAbp1
Test: SPOT peptide array binding signal intensity (averaged, normalized) (arbitrary units (background-subtracted, floor 0; scale differs between SH3 domains)); higher = stronger binding of the SH3 domain to the peptide
Procedure, shortened: (§1)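 To measure binding, SH3 domains from four yeast species were fused to GST, expressed in E. coli BL21(DE3) and purified on glutathione Sepharose. Each domain was incubated at 10 μg/ml overnight at 4°C on cellulose membranes with synthetic 15-mer peptides whose cysteines were replaced by serines. Anti-GST antibody, an HRP anti-mouse secondary and luminol were used for detection, and images were quantified with Genespotter. Reported binding signal is normalized, background-subtracted spot intensity averaged over replicates, in arbitrary units that differ between domains.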

Binder | SPOT peptide array binding signal intensity
B1 | 66.5

Target: AgBbc1
Test: as above
Procedure, shortened: as §1

Binder | SPOT peptide array binding signal intensity
B1 | 73.8

Target: AgBem1-D1
Test: as above
Procedure, shortened: as §1

Binder | SPOT peptide array binding signal intensity
B1 | 44.5

Target: AgBzz1-D1
Test: as above
Procedure, shortened: as §1

Binder | SPOT peptide array binding signal intensity
B1 | 13

Target: AgBzz1-D2
Test: as above
Procedure, shortened: as §1

Binder | SPOT peptide array binding signal intensity
B1 | 200

Target: AgCyk3
Test: as above
Procedure, shortened: as §1

Binder | SPOT peptide array binding signal intensity
B1 | ≤ 0

Target: AgFus1
Test: as above
Procedure, shortened: as §1

Binder | SPOT peptide array binding signal intensity
B1 | 295

Target: AgHof1
Test: as above
Procedure, shortened: as §1

Binder | SPOT peptide array binding signal intensity
B1 | 11.5

Target: AgHse1
Test: as above
Procedure, shortened: as §1

Binder | SPOT peptide array binding signal intensity
B1 | 828

Target: AgLsb1
Test: as above
Procedure, shortened: as §1

Binder | SPOT peptide array binding signal intensity
B1 | 1

Target: AgLsb4
Test: as above
Procedure, shortened: as §1

Binder | SPOT peptide array binding signal intensity
B1 | 79

Target: AgMyo5
Test: as above
Procedure, shortened: as §1

Binder | SPOT peptide array binding signal intensity
B1 | ≤ 0

Target: AgNbp2
Test: as above
Procedure, shortened: as §1

Binder | SPOT peptide array binding signal intensity
B1 | 121

Target: AgRvs167
Test: as above
Procedure, shortened: as §1

Binder | SPOT peptide array binding signal intensity
B1 | 4.5

Target: AgSho1
Test: as above
Procedure, shortened: as §1

Binder | SPOT peptide array binding signal intensity
B1 | 59

Target: AgSla1-D1-D2
Test: as above
Procedure, shortened: as §1

Binder | SPOT peptide array binding signal intensity
B1 | 108

Target: AgSla1-D3
Test: as above
Procedure, shortened: as §1

Binder | SPOT peptide array binding signal intensity
B1 | 0.5

Target: CaAbp1-D1
Test: as above
Procedure, shortened: as §1

Binder | SPOT peptide array binding signal intensity
B1 | 604

Target: CaAbp1-D2
Test: as above
Procedure, shortened: as §1

Binder | SPOT peptide array binding signal intensity
B1 | 775

Target: CaBbc1
Test: as above
Procedure, shortened: as §1

Binder | SPOT peptide array binding signal intensity
B1 | 427

Target: CaBem1-D1
Test: as above
Procedure, shortened: as §1

Binder | SPOT peptide array binding signal intensity
B1 | 8.5

Target: CaBzz1-D1
Test: as above
Procedure, shortened: as §1

Binder | SPOT peptide array binding signal intensity
B1 | 71.5

Target: CaBzz1-D2
Test: as above
Procedure, shortened: as §1

Binder | SPOT peptide array binding signal intensity
B1 | 39.5

Target: CaCyk3
Test: as above
Procedure, shortened: as §1

Binder | SPOT peptide array binding signal intensity
B1 | 156

Target: CaFus1
Test: as above
Procedure, shortened: as §1

Binder | SPOT peptide array binding signal intensity
B1 | 314

Target: CaHof1
Test: as above
Procedure, shortened: as §1

Binder | SPOT peptide array binding signal intensity
B1 | 0.5

Target: CaHse1
Test: as above
Procedure, shortened: as §1

Binder | SPOT peptide array binding signal intensity
B1 | 22

Target: CaLsb1
Test: as above
Procedure, shortened: as §1

Binder | SPOT peptide array binding signal intensity
B1 | 0.5

Target: CaLsb4
Test: as above
Procedure, shortened: as §1

Binder | SPOT peptide array binding signal intensity
B1 | 94.5

Target: CaMyo5
Test: as above
Procedure, shortened: as §1

Binder | SPOT peptide array binding signal intensity
B1 | 0.5

Target: CaNbp2
Test: as above
Procedure, shortened: as §1

Binder | SPOT peptide array binding signal intensity
B1 | 262

Target: CaRvs167
Test: as above
Procedure, shortened: as §1

Binder | SPOT peptide array binding signal intensity
B1 | 48.2

Target: CaRvs167-3
Test: as above
Procedure, shortened: as §1

Binder | SPOT peptide array binding signal intensity
B1 | 92

Target: CaSho1
Test: as above
Procedure, shortened: as §1

Binder | SPOT peptide array binding signal intensity
B1 | 608

Target: CaSla1-D1-D2
Test: as above
Procedure, shortened: as §1

Binder | SPOT peptide array binding signal intensity
B1 | 140

Target: CaSla1-D3
Test: as above
Procedure, shortened: as §1

Binder | SPOT peptide array binding signal intensity
B1 | 3

Target: ScAbp1
Test: as above
Procedure, shortened: as §1

Binder | SPOT peptide array binding signal intensity
B1 | 23.5

Target: ScBbc1
Test: as above
Procedure, shortened: as §1

Binder | SPOT peptide array binding signal intensity
B1 | 25.5

Target: ScBem1-D1
Test: as above
Procedure, shortened: as §1

Binder | SPOT peptide array binding signal intensity
B1 | 7

Target: ScBzz1-D1
Test: as above
Procedure, shortened: as §1

Binder | SPOT peptide array binding signal intensity
B1 | 3.5

Target: ScBzz1-D2
Test: as above
Procedure, shortened: as §1

Binder | SPOT peptide array binding signal intensity
B1 | 13

Target: ScCyk3
Test: as above
Procedure, shortened: as §1

Binder | SPOT peptide array binding signal intensity
B1 | 26

Target: ScFus1
Test: as above
Procedure, shortened: as §1

Binder | SPOT peptide array binding signal intensity
B1 | 307

Target: ScHof1
Test: as above
Procedure, shortened: as §1

Binder | SPOT peptide array binding signal intensity
B1 | 1.5

Target: ScHse1
Test: as above
Procedure, shortened: as §1

Binder | SPOT peptide array binding signal intensity
B1 | 898

Target: ScLsb1
Test: as above
Procedure, shortened: as §1

Binder | SPOT peptide array binding signal intensity
B1 | 44.2

Target: ScLsb2
Test: as above
Procedure, shortened: as §1

Binder | SPOT peptide array binding signal intensity
B1 | 13

Target: ScLsb3
Test: as above
Procedure, shortened: as §1

Binder | SPOT peptide array binding signal intensity
B1 | 855

Target: ScLsb4
Test: as above
Procedure, shortened: as §1

Binder | SPOT peptide array binding signal intensity
B1 | 18.5

Target: ScMyo3
Test: as above
Procedure, shortened: as §1

Binder | SPOT peptide array binding signal intensity
B1 | 0.5

Target: ScMyo5
Test: as above
Procedure, shortened: as §1

Binder | SPOT peptide array binding signal intensity
B1 | ≤ 0

Target: ScNbp2
Test: as above
Procedure, shortened: as §1

Binder | SPOT peptide array binding signal intensity
B1 | 343

Target: ScPex13
Test: as above
Procedure, shortened: as §1

Binder | SPOT peptide array binding signal intensity
B1 | 110

Target: ScRvs167
Test: as above
Procedure, shortened: as §1

Binder | SPOT peptide array binding signal intensity
B1 | 612

Target: ScSho1
Test: as above
Procedure, shortened: as §1

Binder | SPOT peptide array binding signal intensity
B1 | 357

Target: ScSla1-D1-D2
Test: as above
Procedure, shortened: as §1

Binder | SPOT peptide array binding signal intensity
B1 | 146

Target: ScSla1-D3
Test: as above
Procedure, shortened: as §1

Binder | SPOT peptide array binding signal intensity
B1 | 2

Target: SpAbp1-D1
Test: as above
Procedure, shortened: as §1

Binder | SPOT peptide array binding signal intensity
B1 | 402

Target: SpBbc1
Test: as above
Procedure, shortened: as §1

Binder | SPOT peptide array binding signal intensity
B1 | 5

Target: SpBzz1-D1
Test: as above
Procedure, shortened: as §1

Binder | SPOT peptide array binding signal intensity
B1 | 76

Target: SpBzz1-D2
Test: as above
Procedure, shortened: as §1

Binder | SPOT peptide array binding signal intensity
B1 | ≤ 0

Target: SpCyk3
Test: as above
Procedure, shortened: as §1

Binder | SPOT peptide array binding signal intensity
B1 | ≤ 0

Target: SpHof1
Test: as above
Procedure, shortened: as §1

Binder | SPOT peptide array binding signal intensity
B1 | 73

Target: SpHof1-2
Test: as above
Procedure, shortened: as §1

Binder | SPOT peptide array binding signal intensity
B1 | 3.25

Target: SpHof1-3
Test: as above
Procedure, shortened: as §1

Binder | SPOT peptide array binding signal intensity
B1 | 401

Target: SpHse1
Test: as above
Procedure, shortened: as §1

Binder | SPOT peptide array binding signal intensity
B1 | 372

Target: SpLsb1
Test: as above
Procedure, shortened: as §1

Binder | SPOT peptide array binding signal intensity
B1 | 36.5

Target: SpLsb4
Test: as above
Procedure, shortened: as §1

Binder | SPOT peptide array binding signal intensity
B1 | 463

Target: SpMyo1
Test: as above
Procedure, shortened: as §1

Binder | SPOT peptide array binding signal intensity
B1 | 0.5

Target: SpNbp2
Test: as above
Procedure, shortened: as §1

Binder | SPOT peptide array binding signal intensity
B1 | 181

Target: SpPex13
Test: as above
Procedure, shortened: as §1

Binder | SPOT peptide array binding signal intensity
B1 | 1.5

Target: SpRvs167
Test: as above
Procedure, shortened: as §1

Binder | SPOT peptide array binding signal intensity
B1 | 227

Target: SpSla1-D1-D2
Test: as above
Procedure, shortened: as §1

Binder | SPOT peptide array binding signal intensity
B1 | ≤ 0

Target: SpSla1-D3
Test: as above
Procedure, shortened: as §1

Binder | SPOT peptide array binding signal intensity
B1 | 11
